The target of the first assay is LCN1. Description: pooled miR-30 sensor sort-seq; sequence = guide strand. The note with it: shRNA.
In the case of TTGGCTTCCAGGTTGCCCCCTT, the sensor-assay potency score (higher = more potent) was -0.189.

As to TGTTCTTGGGGTCTCTGCCCAC, the sensor-assay potency score (higher = more potent) was -1.02.

For TGGTCCTTCACGTGCGACCTGA, the sensor-assay potency score (higher = more potent) is -1.44.

The sequence ATTCATCTCAGGGAACTCCCTG displayed a sensor-assay potency score (higher = more potent) of -0.0672.

With TTCATCTCAGGGAACTCCCTGT, the sensor-assay potency score (higher = more potent) was 0.622.

In turn, TTCCAGGGTCGTGAGGGTCATG registered a sensor-assay potency score (higher = more potent) of -1.33.

As for TCTCCGTGCTGAGTCCGCGGGC, the sensor-assay potency score (higher = more potent) is -0.925.

The target in a further assay is LECT2. Described as above. The note with it: shRNA.
TTTGAGCAGAGTACTGTCCACA showed a sensor-assay potency score (higher = more potent) of -0.808.

In the case of ATGTAGAACATTTTGACACAAA, the sensor-assay potency score (higher = more potent) was -1.54.

With TTGACACAAAAACCTCTTCCAG, the sensor-assay potency score (higher = more potent) is -1.04.

The sequence TTGTATGCCAGGATAAACTTTC yielded a sensor-assay potency score (higher = more potent) of -0.895.

On to TATGCCAGGATAAACTTTCTGC, for which the sensor-assay potency score (higher = more potent) is -0.251.

TTATTGATAGCATTCTTGTTTT gave a sensor-assay potency score (higher = more potent) of -1.1.

The sequence TAATGTAGAACATTTTGACACA showed a sensor-assay potency score (higher = more potent) of -0.673.

In turn, ATTGATAGCATTCTTGTTTTGA yielded a sensor-assay potency score (higher = more potent) of -0.317.

With ATTATTGATAGCATTCTTGTTT, the sensor-assay potency score (higher = more potent) is -0.52.

Take TTCCAGATATTCGAACACCATT: the sensor-assay potency score (higher = more potent) is -1.45.

Turning to TATTCGAACACCATTATTGATA, the sensor-assay potency score (higher = more potent) was -1.28.

Take TCTCATTGGAAGACTTGCCAGC: the sensor-assay potency score (higher = more potent) is -0.403.

The next assay concerns the target LEFTY1. Described as above. The settings on record: shRNA.
Sequence TTCTCGGCCCACTTCATCCCCT yielded a sensor-assay potency score (higher = more potent) of -1.23.

TTTGAGCTGCAGCTGCCGCAGC returned a sensor-assay potency score (higher = more potent) of -0.825.

Regarding TTAGGTGAGGTAACTTGTCAGA, the sensor-assay potency score (higher = more potent) is -0.87.

Take TAAACAATGACACATTGGGCTT: the sensor-assay potency score (higher = more potent) is -1.

In turn, TCATAAGCCAGGAAGCCCGGGG had a sensor-assay potency score (higher = more potent) of -0.504.

In the case of TAGTCCCCAAGGTCCAGGGTGT, the sensor-assay potency score (higher = more potent) was -1.02.

In the case of TTACAAAGTCTTTATTATCTGG, the sensor-assay potency score (higher = more potent) was -0.428.

Take TGACCAGCTCCTCCATGTCGGC: the sensor-assay potency score (higher = more potent) was -1.7.

Regarding TCCATAGTCCCCAAGGTCCAGG, the sensor-assay potency score (higher = more potent) is -1.98.

TCCAACGCCAGGAACCTGCCGG came in with a sensor-assay potency score (higher = more potent) of -1.04.

Sequence TATCTCCACATGTAAGTGCTTA showed a sensor-assay potency score (higher = more potent) of -0.789.

In the case of TCTTTGAGCTGCAGCTGCCGCA, the sensor-assay potency score (higher = more potent) is -1.36.

The target in another assay is LEKR1. Described as above. The note with it: shRNA.
TTTAAGAGTGGTCACTTCCTGC returned a sensor-assay potency score (higher = more potent) of -0.157.

For the sequence TTAGATTCTTCAGTGTACCGAG, the sensor-assay potency score (higher = more potent) was found to be 0.595.

TTTCACAGTCAGCTCTTCCTGT: the sensor-assay potency score (higher = more potent) was determined as 0.514.

Sequence TTAGATCTCTTGTAGCGCCTGT gave a sensor-assay potency score (higher = more potent) of 0.858.

TTGCTTTTCTTTCACAGTCAGC registered a sensor-assay potency score (higher = more potent) of -1.35.

For the sequence TACTCTTTTCAGTTCATCCGAC, the sensor-assay potency score (higher = more potent) was determined as 0.07.

TATACTTTTGGATTACATCTTG came in with a sensor-assay potency score (higher = more potent) of -0.0779.

As to TTGCAATTTTGTTTCTTCCTTA, the sensor-assay potency score (higher = more potent) was 0.537.

In turn, TTGCTCTTCAAATTCAACCAAG showed a sensor-assay potency score (higher = more potent) of -1.09.
Also: reference of the scale not given here.
